# Experimental data taken from PubChem BioAssay (NCATS).
# Where “and” joins values, the source holds several entries; their conditions need not be identical. Equal values may be shown once. Records with an inconclusive call do not appear. Entries that show only a call come without a potency. Calls of active or inactive are those of the source. Unless noted, calls follow the shape of the full dose curve.
# What was measured:
# [1] = biological target: Estrogen receptor (Homo sapiens) (UniProt P03372); experiment: qHTS assay for small molecule agonists of estrogen receptor alpha signaling (AID 588514); also: nearly all actives have a fitted effect of over 70% in size
# Summary of the method: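 ER-alpha-UAS-bla GripTite HEK293 cells, 5000/well in 2% charcoal/dextran-stripped FBS medium, treated with compound titrations 18 h at 37 C. CCF4 beta-lactamase read by fluorescence after 2 h RT; normalised to 20 nM 17-beta-estradiol (100%) and DMSO (0%), Hill fit for EC50 and efficacy.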
# [2] = biological target: Peroxisome proliferator-activated receptor gamma (Homo sapiens) (UniProt P37231); experiment: qHTS assay for small molecule agonists of peroxisome proliferator-activated receptor gamma signaling (AID 588536; active = well fitted curve in the direction sought with a large enough effect in the signal ratio, with a control signal flat, not every such curve was filed as active; the % refers to the signal ratio)
# Peroxisome proliferator-activated receptor gamma (Homo sapiens), sequence (P37231 whole entry, looked up): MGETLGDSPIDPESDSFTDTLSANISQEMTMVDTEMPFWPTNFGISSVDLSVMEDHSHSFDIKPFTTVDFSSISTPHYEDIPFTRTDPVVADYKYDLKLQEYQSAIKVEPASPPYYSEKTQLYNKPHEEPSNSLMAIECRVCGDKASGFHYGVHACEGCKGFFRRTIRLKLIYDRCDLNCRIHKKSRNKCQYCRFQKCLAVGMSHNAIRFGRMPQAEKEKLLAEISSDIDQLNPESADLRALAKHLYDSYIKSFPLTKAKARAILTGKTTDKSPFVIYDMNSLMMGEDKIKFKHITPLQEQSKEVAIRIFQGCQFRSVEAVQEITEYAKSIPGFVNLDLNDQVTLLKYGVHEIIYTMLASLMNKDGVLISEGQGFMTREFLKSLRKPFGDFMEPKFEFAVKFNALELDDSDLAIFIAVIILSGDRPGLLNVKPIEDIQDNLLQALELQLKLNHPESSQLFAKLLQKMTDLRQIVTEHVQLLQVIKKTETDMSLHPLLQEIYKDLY
# Summary of the method: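 PPAR-gamma-UAS-bla HEK293 cells in medium with 1% charcoal/dextran-treated FBS were exposed to compounds for 16 h at 37 C. Beta-lactamase activity was read with CCF4 substrate (405 nm excitation, 460/530 nm emission).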
# [3] = biological target: Peroxisome proliferator-activated receptor gamma (Homo sapiens) (UniProt P37231); experiment: qHTS assay for small molecule antagonists of peroxisome proliferator-activated receptor gamma signaling (AID 588537; active = well fitted inhibition curve with a large enough effect in the signal ratio, with a control signal flat, not every such curve was filed as active; the % refers to the signal ratio;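 also: reporter cells co-stimulated with 50 nM rosiglitazone agonist during compound treatment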)
# Summary of the method: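 PPARγ-UAS-bla HEK293 cells (3000/well) in 1% charcoal/dextran-stripped FBS are treated with compound, then stimulated with 50 nM rosiglitazone for 16 h at 37 °C. Read-out is CCF4 β-lactamase fluorescence after 2 h at RT. IC50 comes from Hill fits normalised to rosiglitazone and DMSO.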
# [4] = biological target: Vitamin D3 receptor (Homo sapiens) (UniProt P11473); experiment: qHTS assay for small molecule antagonists of vitamin D receptor signaling (AID 588541);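 also: receptor activated by calcitriol during compound treatment; series mostly up to about 77 µM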
# Summary of the method: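 VDR-UAS-bla HEK293T cells in 2% charcoal-stripped FBS were stimulated with 1-alpha,25-dihydroxyvitamin D3 (3 nM final) plus compound for 16 h at 37 C. The beta-lactamase CCF4 readout was normalized to 50 nM agonist and DMSO, and Hill fits gave IC50.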
# [5] = biological target: Vitamin D3 receptor (Homo sapiens) (UniProt P11473); experiment: qHTS assay for small molecule agonists of vitamin D receptor signaling (AID 588543)
# Summary of the method: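 Agonist-mode beta-lactamase reporter: HEK293T VDR-UAS-bla cells in charcoal-stripped 2% FBS, compound series 16 h 37 C, CCF4 2 h RT. EC50 from Hill fit, scaled against DMSO and 50 nM calcitriol control.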
# [6] = qHTS assay for small molecule agonists of retinoid X receptor alpha signaling (AID 588544); conditions: HEK293T RXRa-UAS-bla, beta-lactamase reporter, 18 h; 530 nm emission
# [7] = biological target: Retinoic acid receptor RXR-alpha (Homo sapiens) (UniProt P19793); experiment: as above
# Retinoic acid receptor RXR-alpha (Homo sapiens), sequence (P19793 whole entry, looked up): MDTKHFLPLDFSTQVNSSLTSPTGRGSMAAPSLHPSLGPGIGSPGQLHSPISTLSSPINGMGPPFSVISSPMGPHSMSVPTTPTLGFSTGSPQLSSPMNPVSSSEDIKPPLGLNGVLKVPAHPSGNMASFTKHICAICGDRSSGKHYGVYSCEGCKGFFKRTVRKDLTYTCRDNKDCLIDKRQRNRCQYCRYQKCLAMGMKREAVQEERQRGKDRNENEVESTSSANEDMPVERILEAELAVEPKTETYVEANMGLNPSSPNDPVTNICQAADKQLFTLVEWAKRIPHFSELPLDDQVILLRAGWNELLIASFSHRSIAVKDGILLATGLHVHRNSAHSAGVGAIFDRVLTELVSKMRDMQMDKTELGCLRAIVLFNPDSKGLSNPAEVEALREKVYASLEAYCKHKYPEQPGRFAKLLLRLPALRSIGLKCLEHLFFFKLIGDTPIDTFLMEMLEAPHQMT
# [8] = biological target: Thyroid hormone receptor beta (Homo sapiens) (UniProt P10828); experiment: qHTS assay for small molecule agonists of thyroid hormone receptor beta signaling (AID 588545)
# Summary of the method: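 Cells (2500/well) were seeded, incubated 4 hrs at 37 C, dosed with a compound series, incubated 18 hrs, loaded with CCF4 dye for 2 hrs at RT, then read for fluorescence. Data were scaled between DMSO (0%) and 10 nM T3 (100%).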
# [9] = qHTS assay for small molecule antagonists of retinoid X receptor alpha signaling (AID 588546; active = well fitted inhibition curve with a large enough effect in the signal ratio, with a control signal flat, not every such curve was filed as active; the % refers to the signal ratio;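 also: cells stimulated with 9-cis-retinoic acid as agonist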); conditions: HEK293T RXRa-UAS-bla, beta-lactamase ratio, antagonist mode; measured here: W530 green channel, cytotoxicity proxy
# Summary of the method: (§1)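 Beta-lactamase reporter inhibition, read as CCF4 fluorescence ratio (ex 405, em 460/530 nm) after 2 h at RT. HEK293T UAS-bla cells, 2500/well, were stimulated with 9-cis-RA at 500 or 100 nM final alongside test compound for 18 h at 37 C.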
# [10] = biological target: Retinoic acid receptor RXR-alpha (Homo sapiens) (UniProt P19793); experiment: as above; conditions: HEK293T RXRa-UAS-bla, beta-lactamase ratio, antagonist mode
# Summary of the method: as §1
# [11] = biological target: Thyroid hormone receptor beta (Homo sapiens) (UniProt P10828); experiment: qHTS assay for small molecule antagonists of thyroid hormone receptor beta signaling (AID 588547; active = well fitted inhibition curve with a large enough effect in the signal ratio, with a control signal flat, not every such curve was filed as active; the % refers to the signal ratio;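 also: cells stimulated with 0.4 nM T3 agonist during compound exposure; series mostly up to about 77 µM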); conditions: TR-UAS-bla HEK293, beta-lactamase ratio, antagonist mode, 18 h
# Summary of the method: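 TR-UAS-bla GripTite HEK293 cells in 2% charcoal/dextran FBS medium; compounds 0.59 nM to 92 uM with T3 at 0.4nM final, 18 h at 37 C. Beta-lactamase read by CCF4 fluorescence (460/530 nm); Hill fits gave IC50 and efficacy.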
# [12] = biological target: Luciferin 4-monooxygenase (Photinus pyralis) (UniProt P08659); experiment: Biochemical firefly luciferase enzyme assay for NPC (AID 624030; active = well fitted curve in the direction sought with a large enough effect; an effect the other way counts as inactive or inconclusive;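 also: purified P. pyralis luciferase at 10 nM with luciferin and ATP substrate; series mostly up to about 59 µM; nearly all actives have a fitted effect of over 70% in size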)
# Summary of the method: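 Purified P. pyralis luciferase at 10 nM in 50 mM Tris Acetate (final), luminescence read within 5 minutes of enzyme addition to compounds. Activity normalised to PTC124 versus DMSO; concentration-response curves classed by r2, magnitude and activity.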
# [13] = S16 Schwann cell viability assay (CellTiter-Glo assay) (AID 624031; active = well fitted curve in the direction sought with a large enough effect; an effect the other way counts as inactive or inconclusive;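 also: native untransfected S16 rat Schwann cells; series mostly up to about 58 µM; nearly all actives have a fitted effect of over 70% in size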)
# Summary of the method: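 Counter-screen for cytotoxicity: parental S16 rat Schwann cells lacking the PMP22 reporters, treated 24 h with compound, viability from cellular ATP by CellTiter-Glo luminescence, normalized to DMSO (0%) and no-cell wells.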
# [14] = biological target: DNA dC->dU-editing enzyme APOBEC-3G (Homo sapiens) (UniProt Q9HC16); experiment: qHTS for inhibitors of Vif-A3G interactions: Validation (AID 588379; active = well fitted curve in the direction sought with a large enough effect; an effect the other way counts as inactive or inconclusive)
# DNA dC->dU-editing enzyme APOBEC-3G (Homo sapiens), sequence (Q9HC16 whole entry, looked up): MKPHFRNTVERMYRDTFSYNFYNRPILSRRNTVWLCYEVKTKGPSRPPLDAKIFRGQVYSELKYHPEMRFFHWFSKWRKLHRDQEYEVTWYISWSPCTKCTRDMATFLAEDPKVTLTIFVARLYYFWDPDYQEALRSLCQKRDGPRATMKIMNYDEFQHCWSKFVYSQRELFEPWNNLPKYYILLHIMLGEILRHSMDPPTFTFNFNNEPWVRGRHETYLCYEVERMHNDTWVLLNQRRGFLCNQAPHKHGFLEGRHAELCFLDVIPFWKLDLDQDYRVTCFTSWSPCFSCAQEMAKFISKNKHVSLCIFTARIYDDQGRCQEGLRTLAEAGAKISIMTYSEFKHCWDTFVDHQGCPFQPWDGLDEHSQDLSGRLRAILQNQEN
# Summary of the method: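 HeLa cells stably expressing Vif and A3G-eYFP, 700 cells/well, incubated overnight at 37 deg C, then exposed to compound overnight at 37 deg C. Inhibition of Vif-mediated degradation read as increased yellow fluorescence (Ex 488/Em 500-530) by laser-scanning cytometry.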
# [15] = biological target: Voltage-gated inwardly rectifying potassium channel KCNH2 (Homo sapiens) (UniProt Q12809); experiment: qHTS Assay for Small Molecule Inhibitors of the Human hERG Channel Activity (AID 588834; active = well fitted curve in the direction sought with a large enough effect; an effect the other way counts as inactive or inconclusive;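 also: top concentration of the series differs between compounds; lower thallium flux fluorescence means stronger hERG block; nearly all actives have a fitted effect of over 50% in size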)
# Voltage-gated inwardly rectifying potassium channel KCNH2 (Homo sapiens), sequence (Q12809 whole entry, looked up): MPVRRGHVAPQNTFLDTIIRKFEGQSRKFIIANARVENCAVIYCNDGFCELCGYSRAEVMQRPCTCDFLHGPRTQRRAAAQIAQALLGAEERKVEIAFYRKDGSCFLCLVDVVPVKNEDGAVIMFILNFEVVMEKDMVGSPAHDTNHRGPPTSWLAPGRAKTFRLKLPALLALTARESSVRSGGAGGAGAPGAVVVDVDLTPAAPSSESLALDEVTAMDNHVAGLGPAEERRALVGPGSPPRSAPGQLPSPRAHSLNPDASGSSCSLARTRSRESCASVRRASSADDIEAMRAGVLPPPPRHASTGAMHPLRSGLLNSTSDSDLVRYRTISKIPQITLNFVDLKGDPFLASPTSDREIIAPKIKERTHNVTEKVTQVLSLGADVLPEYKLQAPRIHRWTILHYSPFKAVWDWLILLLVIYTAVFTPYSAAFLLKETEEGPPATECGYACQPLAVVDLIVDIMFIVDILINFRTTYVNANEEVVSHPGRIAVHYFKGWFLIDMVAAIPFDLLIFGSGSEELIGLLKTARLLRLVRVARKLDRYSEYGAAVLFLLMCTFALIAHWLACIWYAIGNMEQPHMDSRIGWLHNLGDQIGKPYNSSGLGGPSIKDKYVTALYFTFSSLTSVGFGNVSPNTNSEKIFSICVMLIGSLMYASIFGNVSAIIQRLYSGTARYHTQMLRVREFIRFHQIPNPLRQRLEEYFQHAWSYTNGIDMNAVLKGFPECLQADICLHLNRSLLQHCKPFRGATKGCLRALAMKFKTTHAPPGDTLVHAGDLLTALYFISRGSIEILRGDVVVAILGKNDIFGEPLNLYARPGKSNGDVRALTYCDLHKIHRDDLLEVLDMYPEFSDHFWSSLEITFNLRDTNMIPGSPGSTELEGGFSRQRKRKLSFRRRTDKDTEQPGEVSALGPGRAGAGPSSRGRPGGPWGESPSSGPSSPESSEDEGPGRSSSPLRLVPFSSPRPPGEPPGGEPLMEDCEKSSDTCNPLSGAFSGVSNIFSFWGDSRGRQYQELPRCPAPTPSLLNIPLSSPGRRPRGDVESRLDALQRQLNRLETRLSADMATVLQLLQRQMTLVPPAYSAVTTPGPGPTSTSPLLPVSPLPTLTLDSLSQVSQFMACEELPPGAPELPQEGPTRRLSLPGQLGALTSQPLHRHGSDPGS
# Summary of the method: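 Kinetic FDSS fluorescence; U2OS + hERG BacMam (~100 virus particles/cell); FluxOR Tl+ flux; ~10 min cpd; AC50 (Hill).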
# [16] = biological target: Androgen receptor (Homo sapiens) (UniProt P10275); experiment: qHTS assay for small molecule agonists of androgen receptor signaling (AID 588515; active = well fitted curve in the direction sought with a large enough effect in the signal ratio, with a control signal flat; the % refers to the signal ratio); conditions: AR-UAS-bla HEK293, beta-lactamase ratio, agonist 16 h; stronger effect = higher value
# Androgen receptor (Homo sapiens), sequence (P10275 whole entry, looked up): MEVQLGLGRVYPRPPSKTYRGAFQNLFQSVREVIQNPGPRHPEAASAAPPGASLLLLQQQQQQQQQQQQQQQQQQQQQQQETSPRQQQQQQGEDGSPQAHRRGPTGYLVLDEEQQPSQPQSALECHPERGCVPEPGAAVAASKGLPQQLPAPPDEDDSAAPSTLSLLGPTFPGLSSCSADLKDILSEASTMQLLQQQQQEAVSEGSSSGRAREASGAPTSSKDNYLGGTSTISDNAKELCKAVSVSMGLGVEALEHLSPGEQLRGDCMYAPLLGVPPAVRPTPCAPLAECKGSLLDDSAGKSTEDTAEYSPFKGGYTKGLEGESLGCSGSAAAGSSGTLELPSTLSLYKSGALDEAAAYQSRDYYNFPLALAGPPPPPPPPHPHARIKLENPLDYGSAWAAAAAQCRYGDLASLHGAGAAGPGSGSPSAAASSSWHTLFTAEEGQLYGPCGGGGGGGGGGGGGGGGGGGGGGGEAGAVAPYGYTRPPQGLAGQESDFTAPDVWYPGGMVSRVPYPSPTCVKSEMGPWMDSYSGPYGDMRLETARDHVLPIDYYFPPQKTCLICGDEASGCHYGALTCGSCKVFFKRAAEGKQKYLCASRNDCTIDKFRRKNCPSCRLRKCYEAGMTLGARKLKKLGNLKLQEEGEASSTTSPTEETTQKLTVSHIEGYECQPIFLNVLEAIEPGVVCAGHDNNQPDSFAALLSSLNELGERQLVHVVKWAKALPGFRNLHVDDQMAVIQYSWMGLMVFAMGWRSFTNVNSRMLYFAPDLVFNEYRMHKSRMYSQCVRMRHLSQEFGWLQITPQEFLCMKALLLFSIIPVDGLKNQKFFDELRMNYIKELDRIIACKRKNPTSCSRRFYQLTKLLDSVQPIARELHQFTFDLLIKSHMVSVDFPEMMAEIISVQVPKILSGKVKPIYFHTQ
# Summary of the method: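 EC50 and efficacy came from Hill fits of titrations (up to 92 uM) normalized to 30 nM R1881 as 100% and DMSO as 0%. Compound exposure was 16 h at 37 C on AR-UAS-bla HEK293 cells, with a 405/460/530 nm CCF4 fluorescence read.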
# [17] = biological target: Androgen receptor (Homo sapiens) (UniProt P10275); experiment: qHTS assay for small molecule antagonists of androgen receptor signaling (AID 588516; active = well fitted curve in the direction sought with a large enough effect in the signal ratio, with a control signal flat, not every such curve was filed as active; the % refers to the signal ratio)
# Summary of the method: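 Antagonist mode: inhibition of R1881-stimulated (10 nM final) bla reporter in GeneBLAzer AR HEK 293 cells, 16 h at 37C, compounds titrated. IC50 and efficacy from Hill-equation fits of 405/460–530 nm FRET ratios.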
# [18] = biological target: Bile acid receptor (Homo sapiens) (UniProt Q96RI1); experiment: qHTS assay for small molecule antagonists of farnesoid X receptor signaling (AID 588526)
# Bile acid receptor (Homo sapiens), sequence (Q96RI1 whole entry, looked up): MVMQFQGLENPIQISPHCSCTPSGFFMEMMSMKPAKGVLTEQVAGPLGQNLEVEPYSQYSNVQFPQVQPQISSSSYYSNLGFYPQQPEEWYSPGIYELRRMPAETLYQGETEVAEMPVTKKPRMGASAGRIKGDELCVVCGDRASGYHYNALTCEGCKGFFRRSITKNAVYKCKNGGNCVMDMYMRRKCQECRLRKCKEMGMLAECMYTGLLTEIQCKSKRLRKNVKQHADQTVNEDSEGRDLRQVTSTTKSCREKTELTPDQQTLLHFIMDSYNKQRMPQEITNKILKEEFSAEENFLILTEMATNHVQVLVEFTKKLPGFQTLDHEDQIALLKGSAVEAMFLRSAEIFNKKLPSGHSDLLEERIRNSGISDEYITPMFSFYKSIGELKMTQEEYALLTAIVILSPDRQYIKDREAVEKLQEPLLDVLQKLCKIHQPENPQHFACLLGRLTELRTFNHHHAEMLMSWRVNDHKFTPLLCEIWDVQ
# Summary of the method: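 Antagonist mode: titrated compounds tested against chenodeoxycholic acid stimulation (normalized to 50 uM CDCA and DMSO) in GeneBLAzer HEK293T cells for 16 h. Beta-lactamase read by CCF4 fluorescence; IC50 from Hill fits.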
# [19] = biological target: Glucocorticoid receptor (Homo sapiens) (UniProt P04150); experiment: qHTS assay for small molecule antagonists of glucocorticoid receptor signaling (AID 588533; active = well fitted inhibition curve with a large enough effect in the signal ratio, with a control signal flat, not every such curve was filed as active; the % refers to the signal ratio)
# Glucocorticoid receptor (Homo sapiens), sequence (P04150 whole entry, looked up): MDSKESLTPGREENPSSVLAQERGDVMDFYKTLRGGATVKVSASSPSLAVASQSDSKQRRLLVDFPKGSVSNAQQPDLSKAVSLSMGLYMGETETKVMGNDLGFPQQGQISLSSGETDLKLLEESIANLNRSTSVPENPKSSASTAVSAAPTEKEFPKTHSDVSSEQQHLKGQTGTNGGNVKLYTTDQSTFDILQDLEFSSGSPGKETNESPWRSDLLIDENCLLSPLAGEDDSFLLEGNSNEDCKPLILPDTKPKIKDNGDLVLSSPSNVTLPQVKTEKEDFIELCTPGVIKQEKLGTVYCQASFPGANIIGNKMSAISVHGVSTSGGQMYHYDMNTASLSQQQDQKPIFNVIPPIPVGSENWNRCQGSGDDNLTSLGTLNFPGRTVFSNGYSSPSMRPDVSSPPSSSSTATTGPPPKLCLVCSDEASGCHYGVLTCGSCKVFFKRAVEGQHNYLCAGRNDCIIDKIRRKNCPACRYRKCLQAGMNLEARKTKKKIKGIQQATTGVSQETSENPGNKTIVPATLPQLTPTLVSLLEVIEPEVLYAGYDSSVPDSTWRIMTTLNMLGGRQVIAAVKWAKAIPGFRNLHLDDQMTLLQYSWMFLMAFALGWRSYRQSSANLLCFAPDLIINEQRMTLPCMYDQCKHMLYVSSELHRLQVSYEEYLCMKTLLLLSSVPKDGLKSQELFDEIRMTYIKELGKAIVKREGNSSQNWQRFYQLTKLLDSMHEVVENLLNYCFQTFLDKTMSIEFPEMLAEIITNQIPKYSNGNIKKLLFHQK
# Summary of the method: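 Antagonist-mode qHTS: compound titrations added to GRE-bla HeLa cells, then dexamethasone 2 nM final; 18 h, 37 C. CCF4 FRET fluorescence normalized to dexamethasone and DMSO; IC50 from Hill fit.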
# [20] = qHTS assay for small molecule antagonists of peroxisome proliferator-activated receptor delta signaling (AID 588535); conditions: HEK293T PPARd-UAS-bla, beta-lactamase FRET ratio, 18 h; 460 nm channel;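 also: cells co-treated with a PPAR-delta agonist as stimulator during compound exposure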
# Summary of the method: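 Antagonist-mode beta-lactamase reporter (GeneBLAzer PPAR-delta-UAS-bla) in HEK293T cells, 2% charcoal/dextran FBS, 4000 cells/well. Compound titrations, 18 h at 37 C; CCF4 ratio read, IC50 and efficacy from Hill fits.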
SMILES,outcome [1],outcome [2],outcome [3],outcome [4],outcome [5],max response [6],outcome [7],outcome [8],max response [9],max response [10],activity change % (negative = inhibition) [11],Potency [12],outcome [13],outcome [14],Potency [15],activation [16],outcome [17],outcome [18],outcome [19],max response [20]
OC[C@@H](O)[C@@H](O)[C@H](O)[C@H](O)CO,inactive,inactive,inactive,inactive,inactive,-0.766%,inactive,inactive,-16.3%,13.9% (inactive),-14.9% (inactive),inactive,inactive,–,–,–,–,–,–,–
C[C@@H](N)C(=O)O,–,–,–,–,–,–,–,–,–,–,–,inactive,inactive,inactive,inactive,–,–,–,–,–
CC(=O)Nc1cccc(O)c1,inactive,inactive,–,–,–,11%,inactive,inactive,-5.06%,5.72% (inactive),8.82% (inactive),inactive,inactive,–,inactive,–,–,–,–,–
CC(C)=CCC/C(C)=C/CO,–,inactive,inactive,inactive,–,-9.95%,inactive,inactive,-9.74%,-1.85% (inactive),13.2% (inactive),inactive,–,–,inactive,8.43% (inactive),inactive,inactive,inactive,-8.02%
O=C(O)CCCCC1CCSS1 (stereo unspecified),inactive,inactive,inactive,inactive,inactive,–,–,inactive,-14.4%,-5.4% (inactive),1.34% (inactive),inactive,inactive,inactive,inactive,–,–,–,inactive,4.26%
COc1ccc(O)cc1,–,–,–,inactive,inactive,-5.99%,inactive,inactive,-9.24%,-8.57% (inactive),–,inactive,–,–,inactive,-4.19% (inactive),inactive,–,inactive,3.48%
CC(=O)OCC(COC(C)=O)OC(C)=O,–,inactive,inactive,inactive,inactive,-12.6% and -13.8%,inactive,inactive,-8.38%,4.6% (inactive),-1.64% (inactive) and -0.0126% (inactive),inactive,inactive,–,inactive,–,–,–,inactive,-24.1% and 22.8%
Cc1cc(=O)[nH]c(=S)[nH]1,inactive,inactive,inactive,inactive,inactive,-2.22%,inactive,inactive,-3.7%,1.44% (inactive),15.5% (inactive),inactive,inactive,–,inactive,–,–,inactive,inactive,–
C1CCN2C[C@@H]3C[C@@H](CN4CCCC[C@@H]34)[C@H]2C1,–,–,–,–,–,–,–,–,–,–,–,–,–,inactive,–,–,–,–,–,–
CCCCCC(N)=O,–,inactive,inactive,inactive,inactive,-21.2%,inactive,inactive,-2.91%,-2.1% (inactive),-10.5% (inactive),inactive,inactive,–,inactive,–,–,–,–,-31.8%
Nc1ccc(S(=O)(=O)c2ccc(N)cc2)cc1,inactive,inactive,inactive,–,–,9.37%,inactive,inactive,-11.9%,-26.2% (inactive),-17.4% (inactive) and -7.69% (inactive),inactive,inactive,–,inactive,–,–,inactive,–,-19.4% and 10.1%
O=C1C(c2[nH]c3ccccc3c2O)=Nc2ccccc21,–,–,–,–,–,16.9%,inactive,inactive,0.17%,9.96% (inactive),0.455% (inactive),–,inactive,–,inactive,–,–,inactive,inactive,32.9%
CCCCCCCCCCCCCCCCCCO,inactive,inactive,inactive,inactive,inactive,-0.452%,inactive,inactive,4.76%,3.77% (inactive),3.9% (inactive),inactive,inactive,–,inactive,–,–,–,inactive,2.82%
CCN(CC)C(=O)c1cccc(C)c1,inactive,inactive,inactive,inactive,inactive,-4.92% and 6.96%,inactive,–,-0.756% and -2.65%,0.203% (inactive) and -8.17% (inactive),-13.1% (inactive),inactive,inactive,–,inactive,–,–,inactive,inactive,-21.8%
FC(F)(F)C(Cl)Br (stereo unspecified),inactive,inactive,inactive,–,–,-10.5%,inactive,inactive,-1.63%,-3.82% (inactive),8.04% (inactive),inactive,inactive,–,inactive,–,–,–,inactive,-35.1%
Cc1cc(C)nc(NS(=O)(=O)c2ccc(N)cc2)n1,–,inactive,–,–,–,-3.23% and 6.31%,inactive,inactive,1.53% and -6.64%,-0.622% (inactive) and -18.2% (inactive),-2.95% (inactive) and 11.9% (inactive),inactive,inactive,–,inactive,–,–,inactive,inactive,18.4% and -14.9%
C[N+](C)(C)CC[N+]1(C)Cc2c(Cl)c(Cl)c(Cl)c(Cl)c2C1,–,–,–,–,–,–,–,–,–,–,–,inactive,inactive,inactive,inactive,–,–,–,–,–
